Data reported in PubChem BioAssay.
Records with an inconclusive call do not appear. Unmarked numbers belong to inactive results.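 The calls were made as follows, unless noted: active = viability at or below 27.92% in each of two runs, the all-compound median minus 4 SD; inconclusive = no clear call, values can overlap the other calls; inactive = the rest.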

Assay: growth suppression of beta-catenin knockout HCT116, pilot screen, human colon tumor cells (AID 823;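 active = cell viability at or below a set limit in both duplicate runs, the limit being the all-compound median minus 4 SD, cut at about 23% in these data, passing the limit was not always enough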;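 also: 0% = wells killed by 20 µM Hyamine and 100% = untreated DMSO cell wells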)
Details: CellTiter-Glo, 60 h, at 10 µM, active compounds read low

Row | SMILES | viability
1 | CCN1C(=O)CSc2ccc(C(=O)OC)cc21 | 95.6%
2 | CN(C(=O)c1ccc(=O)[nH]c1)C1(C(=O)NC2CCCCC2)CCCCC1 | 95.7%
3 | CCN1CCCC1CNC(=O)Cn1cnc2sc(C)c(S(=O)(=O)N3CCC(C)CC3)c2c1=O (stereo not given) | 104%
4 | CC1(C)CC(=O)c2cc(C(=O)N3CCN(CCO)CC3)c(=O)n(-c3ccc(Cl)cc3)c2C1 | 103%
5 | CCOc1cc(/C=N/n2cnnc2)ccc1OCC(=O)Nc1ccccc1OC | 101%
6 | Cc1c(NC2=C(Cl)C(=O)N(c3ccccc3)C2=O)c(=O)n(-c2ccccc2)n1C | 90.7%
7 | CCOC(=O)COc1cc2c(C(=O)OCC)c(C)oc2cc1Br | 89.3%
8 | Cc1ccc(NC2=CC(=O)CC(c3ccco3)C2)c(N)c1 (stereo not given) | 81.2%
9 | Cc1ccc(-c2nn3c(C)nnc3s2)cc1NC(=O)c1ccco1 | 113%
10 | CCCCn1c(C(C)NC(=O)COC)nc2ccccc21 (stereo not given) | 91.4%
11 | CCCCNC(=O)CS(=O)Cc1nc(-c2cccs2)oc1C (stereo not given) | 97.6%
12 | COc1ccc(-c2noc(Cc3ccccc3OC)n2)cc1 | 94%
13 | O=C(NC1CCCCCC1)C1CCN(S(=O)(=O)c2cccc3cccnc23)CC1 | 99.5%
14 | Cc1ccsc1C1C2=C(CC(C)(C)CC2=O)Nc2ncnn21 (stereo not given) | 101%
15 | O=C(OC1CCCCC1)c1ccc(NC(=O)c2ccco2)cc1 | 70.1%
16 | Cc1c(NC(=O)Oc2ccccc2)sc(=S)n1C | 102%
17 | CCCC(=O)NCCCc1nc2ccccc2n1CC | 100%
18 | CCC(=O)Nc1c2c(nn1-c1ccc(F)cc1)CS(=O)C2 (stereo not given) | 99.2%
19 | O=C(c1cc(C2CC2)on1)N1CCOCC1 | 96%
20 | COC(=O)c1ccc(NC(=O)c2cnc3scc(C)n3c2=O)cc1 | 101%

Row | SMILES | viability
21 | Cc1ccnc(Nc2nc3ccccc3o2)n1 | 62%
22 | NC(=O)c1ccsc1NC(=O)C1CC1 | 103%
23 | Cn1c(=O)[nH]c(=O)c2c1nc(CN1CCOCC1)n2Cc1ccc(F)cc1 | 98.5%
24 | CCOc1ccc(N(CC(=O)Nc2ccc(OC)cc2)S(=O)(=O)c2c(C)noc2C)cc1 | 83.5%
25 | COCCn1c(=O)[nH]c2cc(C(=O)NCC3CCCO3)ccc2c1=O (stereo not given) | 100%
26 | CCOC(=O)c1ccc(NC(=O)CSc2nnc(Cn3c(=O)sc4ccccc43)n2C)cc1 | 94.1%
27 | COc1ccc(N(CC(=O)NCc2ccc3c(c2)OCO3)S(=O)(=O)c2c(C)nn(C)c2C)cc1 | 101%
28 | CCOC(=O)C1CCN(c2c(N3CCN(Cc4ccccc4)CC3)c(=O)c2=O)CC1 | 90.5%
29 | COc1ccc(NC(=O)C(c2ccccc2)N(C)C(=O)c2cnccn2)cc1 (stereo not given) | 99.2%
30 | c1cnn(-c2nc(N3CCOCC3)nc(N3CCOCC3)n2)c1 | 67.1%
31 | O=C(NCCCN1CCN(c2ccccc2F)CC1)C1CCCN(S(=O)(=O)c2cnc[nH]2)C1 (stereo not given) | 95.1%
32 | CCOc1ccc(N2CC(=O)SC2=S)cc1 | 96.3%
33 | O=C(NCCC1=CCCCC1)NC1CCCCC1 | 87.2%
34 | CCCCNC(=O)Nc1cc(C(=O)OC)ccc1C | 85.2%
35 | Cc1cccc(-c2nnc(-c3ccccc3)o2)c1 | 78%
36 | O=C1CCC(=O)N1c1ccc(CSc2nc3ccccc3[nH]2)cc1 | 104%
37 | CCCSc1nnc(Cn2c(=O)sc3ccccc32)n1C | 94.3%
38 | C=CCSC1=N/C(=C\c2ccc3c(c2)OCO3)C(=O)S1 | 103%
39 | COc1ccc(OC)c2c1sc(=NC(=O)C(C)C)n2C | 79.2%
40 | CCN(CC)c1cc(C)c2cc(NC(=O)CNC(C)=O)ccc2n1 | 90%

Assay: growth suppression of PTEN-deleted HCT116, pilot screen, cell-based, HCT116 clonal line, CellTiter-Glo (AID 824);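 also: 0% = 20 µM Hyamine control and 100% = vehicle cell control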
Details: 60 h, at 10 µM, active compounds read low

Row | SMILES | viability
41 | CCN1C(=O)CSc2ccc(C(=O)OC)cc21 | 90.3%
42 | CN(C(=O)c1ccc(=O)[nH]c1)C1(C(=O)NC2CCCCC2)CCCCC1 | 101%
43 | CCN1CCCC1CNC(=O)Cn1cnc2sc(C)c(S(=O)(=O)N3CCC(C)CC3)c2c1=O (stereo not given) | 84%
44 | CC1(C)CC(=O)c2cc(C(=O)N3CCN(CCO)CC3)c(=O)n(-c3ccc(Cl)cc3)c2C1 | 100%
45 | CCOc1cc(/C=N/n2cnnc2)ccc1OCC(=O)Nc1ccccc1OC | 95.7%
46 | Cc1c(NC2=C(Cl)C(=O)N(c3ccccc3)C2=O)c(=O)n(-c2ccccc2)n1C | 94.4%
47 | CCOC(=O)COc1cc2c(C(=O)OCC)c(C)oc2cc1Br | 89.8%
48 | Cc1ccc(NC2=CC(=O)CC(c3ccco3)C2)c(N)c1 (stereo not given) | 86.5%
49 | Cc1ccc(-c2nn3c(C)nnc3s2)cc1NC(=O)c1ccco1 | 103%
50 | CCCCn1c(C(C)NC(=O)COC)nc2ccccc21 (stereo not given) | 101%
51 | CCCCNC(=O)CS(=O)Cc1nc(-c2cccs2)oc1C (stereo not given) | 95.7%
52 | COc1ccc(-c2noc(Cc3ccccc3OC)n2)cc1 | 83.7%
53 | O=C(NC1CCCCCC1)C1CCN(S(=O)(=O)c2cccc3cccnc23)CC1 | 105%
54 | Cc1ccsc1C1C2=C(CC(C)(C)CC2=O)Nc2ncnn21 (stereo not given) | 102%
55 | O=C(OC1CCCCC1)c1ccc(NC(=O)c2ccco2)cc1 | 77.5%
56 | Cc1c(NC(=O)Oc2ccccc2)sc(=S)n1C | 98.2%
57 | CCCC(=O)NCCCc1nc2ccccc2n1CC | 101%
58 | CCC(=O)Nc1c2c(nn1-c1ccc(F)cc1)CS(=O)C2 (stereo not given) | 99.5%
59 | O=C(c1cc(C2CC2)on1)N1CCOCC1 | 98.7%
60 | COC(=O)c1ccc(NC(=O)c2cnc3scc(C)n3c2=O)cc1 | 95.8%

Row | SMILES | viability
61 | Cc1ccnc(Nc2nc3ccccc3o2)n1 | 57.7%
62 | NC(=O)c1ccsc1NC(=O)C1CC1 | 100%
63 | Cn1c(=O)[nH]c(=O)c2c1nc(CN1CCOCC1)n2Cc1ccc(F)cc1 | 93.4%
64 | CCOc1ccc(N(CC(=O)Nc2ccc(OC)cc2)S(=O)(=O)c2c(C)noc2C)cc1 | 73.9%
65 | COCCn1c(=O)[nH]c2cc(C(=O)NCC3CCCO3)ccc2c1=O (stereo not given) | 95.2%
66 | CCOC(=O)c1ccc(NC(=O)CSc2nnc(Cn3c(=O)sc4ccccc43)n2C)cc1 | 88.5%
67 | COc1ccc(N(CC(=O)NCc2ccc3c(c2)OCO3)S(=O)(=O)c2c(C)nn(C)c2C)cc1 | 101%
68 | CCOC(=O)C1CCN(c2c(N3CCN(Cc4ccccc4)CC3)c(=O)c2=O)CC1 | 86.3%
69 | COc1ccc(NC(=O)C(c2ccccc2)N(C)C(=O)c2cnccn2)cc1 (stereo not given) | 90.8%
70 | c1cnn(-c2nc(N3CCOCC3)nc(N3CCOCC3)n2)c1 | 72.9%
71 | O=C(NCCCN1CCN(c2ccccc2F)CC1)C1CCCN(S(=O)(=O)c2cnc[nH]2)C1 (stereo not given) | 102%
72 | CCOc1ccc(N2CC(=O)SC2=S)cc1 | 95.9%
73 | O=C(NCCC1=CCCCC1)NC1CCCCC1 | 87.3%
74 | CCCCNC(=O)Nc1cc(C(=O)OC)ccc1C | 91.4%
75 | Cc1cccc(-c2nnc(-c3ccccc3)o2)c1 | 81.7%
76 | O=C1CCC(=O)N1c1ccc(CSc2nc3ccccc3[nH]2)cc1 | 92.9%
77 | CCCSc1nnc(Cn2c(=O)sc3ccccc32)n1C | 87.1%
78 | C=CCSC1=N/C(=C\c2ccc3c(c2)OCO3)C(=O)S1 | 96.7%
79 | COc1ccc(OC)c2c1sc(=NC(=O)C(C)C)n2C | 74.1%
80 | CCN(CC)c1cc(C)c2cc(NC(=O)CNC(C)=O)ccc2n1 | 91.1%
